Experimental data reported in PMC6753376.

Experiments:
[1] = molecular target: 26S proteasome regulatory subunit 8 homolog (UniProt Q01939); experiment: cross-link between two proteins; cross-linking mass spectrometry
[2] = molecular target: 26S proteasome regulatory subunit RPN6 (UniProt Q12377); experiment: as above
[3] = molecular target: 26S proteasome regulatory subunit 6B homolog (UniProt P33298); experiment: as above
[4] = molecular target: 26S proteasome regulatory subunit 7 homolog (UniProt P33299); experiment: as above
[5] = molecular target: 26S proteasome regulatory subunit RPN1 (UniProt P38764); experiment: as above
[6] = molecular target: 26S proteasome regulatory subunit RPN8 (UniProt Q08723); experiment: as above
[7] = molecular target: Ubiquitin C-terminal hydrolase RPN11 (UniProt P43588); experiment: as above
[8] = molecular target: 26S proteasome regulatory subunit RPN5 (UniProt Q12250); experiment: as above
[9] = molecular target: 26S proteasome regulatory subunit RPN9 (UniProt Q04062); experiment: as above
[10] = molecular target: 26S proteasome subunit RPT4 (UniProt P53549); experiment: as above
[11] = molecular target: Proteasome subunit beta type-1 (UniProt P38624); experiment: as above
[12] = molecular target: Proteasome subunit beta type-7 (UniProt P30657); experiment: as above
[13] = molecular target: 26S proteasome subunit RPT4 (UniProt P53549); experiment: cross-link between two proteins; affinity purification or IP with mass spectrometry; cross-linking mass spectrometry
[14] = molecular target: 26S proteasome regulatory subunit 4 homolog (UniProt P40327); experiment: cross-link between two proteins; cross-linking mass spectrometry
[15] = molecular target: 26S proteasome regulatory subunit RPN7 (UniProt Q06103); experiment: as above
[16] = molecular target: Proteasome subunit alpha type-4 (UniProt P40303); experiment: as above
[17] = molecular target: Ubiquitin carboxyl-terminal hydrolase 6 (UniProt P43593); experiment: as above
[18] = molecular target: Proteasome subunit beta type-5 (UniProt P30656); experiment: as above
[19] = molecular target: Proteasome subunit alpha type-1 (UniProt P21243); experiment: as above
[20] = molecular target: Probable 26S proteasome regulatory subunit p28 (UniProt P50086); experiment: as above
[21] = molecular target: Proteasome subunit alpha type-6 (UniProt P40302); experiment: as above

Measured: listed as a hit

Probable 26S proteasome regulatory subunit p28, P50086
yes: [1] | [2]

26S proteasome regulatory subunit RPN2, P32565
yes: [3] | [4] | [5] | [2] | [6] | [7]

26S proteasome subunit RPT4, P53549
yes: [1] | [8] | [6] | [9]

Proteasome subunit alpha type-1, P21243
yes: [3] | [8] | [10] | [11] | [12]

Heat shock protein SSA1, P10591
yes: [13]

26S proteasome regulatory subunit 6A, P33297
yes: [3] | [1] | [8] | [6]

Proteasome subunit alpha type-3, P23638
yes: [14] | [1] | [2] | [15] | [16]

26S proteasome regulatory subunit 7 homolog, P33299
yes: [1] | [5] | [15] | [6] | [10] | [16] | [17]

Proteasome subunit beta type-4, P22141
yes: [18]

Proteasome subunit alpha type-2, P23639
yes: [3] | [1] | [2]

26S proteasome regulatory subunit 4 homolog, P40327
yes: [10] | [17]

26S proteasome regulatory subunit RPN1, P38764
yes: [14] | [1] | [15] | [6] | [10] | [7] | [17]

Ubiquitin C-terminal hydrolase RPN11, P43588
yes: [9]

Proteasome subunit alpha type-4, P40303
yes: [14] | [1]

Probable proteasome subunit alpha type-7, P21242
yes: [8] | [10] | [19]

26S proteasome regulatory subunit 8 homolog, Q01939
yes: [2] | [15] | [6]

26S proteasome regulatory subunit 6B homolog, P33298
yes: [14] | [4] | [5] | [2] | [6] | [20] | [7]

Proteasome subunit alpha type-5, P32379
yes: [4]

Proteasome subunit beta type-6, P23724
yes: [21] | [18] | [12]

26S proteasome regulatory subunit RPN12, P32496
yes: [9]

26S proteasome regulatory subunit RPN10, P38886
yes: [7]
